Legend:
Assay type in all cases: functional
[1] = test system: Plasmodium falciparum; test: GSK_TCMDC: Inhibition of Plasmodium falciparum 3D7 in whole red blood cells, using parasite LDH activity as an index of growth. Test compounds present at 2uM
[2] = test system: Plasmodium falciparum; test: GSK_TCMDC: Inhibition of Plasmodium falciparum Dd2 in whole red blood cells, using parasite LDH activity as an index of growth. Test compounds present at 2uM
[3] = test system: HepG2; test: GSK_TCMDC: Percent inhibition of human HepG2 cell line. Test compounds present at 10uM.

## C#CCN(Cc1cc2c(=O)[nH]c(N)nc2cc1C)c1ccc(C(=O)N[C@@H](CCC(=O)O)C(=O)O)cc1
[1]
  Inhibition: 92%
[2]
  Inhibition: 74%
[3]
  Inhibition: 28%

## CCOC(=O)c1c(CN2CCCC2)n(-c2ccccc2)c2cc(Br)c(O)cc12
[1]
  Inhibition: 83%
[2]
  Inhibition: 53%
[3]
  Inhibition: 0%

## COc1ccccc1CNc1ncc(-c2ccsc2)c(-c2nccs2)n1
[1]
  Inhibition: 91%
[2]
  Inhibition: 84%
[3]
  Inhibition: 14%

## CCN(CC)/C(=N\CCCCCC/N=C(\NC(=N)c1ccc(Cl)cc1)N(CC)CC)NC(=N)c1ccc(Cl)cc1
[1]
  Inhibition: 97%
[2]
  Inhibition: 99%
[3]
  Inhibition: 1%

## O=C(NCCN1CCC(NC(=O)c2ccc(-c3ccccn3)s2)CC1)c1ccc(Cl)c(Cl)c1.O=C(O)C(F)(F)F
[1]
  Inhibition: 97%
[2]
  Inhibition: 48%
[3]
  Inhibition: 24%

## Cl.O=C(C=Cc1ccc(F)cc1)NC1CCC(CCN2CCc3ccc(-c4cnccn4)cc3CC2)CC1 (stereo not given)
[1]
  Inhibition: 99%
[2]
  Inhibition: 65%
[3]
  Inhibition: 32%

## CC[C@H](C)CNC(=O)c1ccnc(-c2ccc(CNCCCc3ccccc3)cc2)c1.O=C(O)C(F)(F)F
[1]
  Inhibition: 100%
[2]
  Inhibition: 84%
[3]
  Inhibition: 17%

## Cc1ccc2c(=O)c3cc(C)ccc3[nH]c2c1
[1]
  Inhibition: 96%
[2]
  Inhibition: 94%
[3]
  Inhibition: 10%

## O=C(N[C@@H](Cc1ccccc1)C(=O)NC1CCCc2ccccc21)c1ccc(O)c(-c2ccc(Cl)c(Cl)c2)c1 (stereo not given in full)
[1]
  Inhibition: 97%
[2]
  Inhibition: 99%
[3]
  Inhibition: 0%

## Cc1ccc(S(=O)(=O)O)cc1.N=C(N)NCCCC(=O)NCC(N)=O
[1]
  Inhibition: 100%
[2]
  Inhibition: 0%
[3]
  Inhibition: 20%

Source: ChEMBL document CHEMBL1157539, “Thousands of chemical starting points for antimalarial lead identification” (Nature, 2010)
